The source of these data is the supplement of paper PMC10849652.

What all share (assay): log2 fold change, soluble protein after heating vs DMSO (PISA); higher = thermal stabilisation; K562 lysate, 10 uM; active = over 0.2 and 3.5 SD of the protein, either way, in both replicates (recomputed)
Compound in assay [1]: CS(=O)(=O)CCNCc1ccc(-c2ccc3ncnc(Nc4ccc(OCc5cccc(F)c5)c(Cl)c4)c3c2)o1 [lapatinib]
In outline:
(§1)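 Dounce homogenisation of K562 pellets in PBS pH 7.4 with 1 mM MgCl2 produced a crude extract, used at 1 mg/mL protein. Exposure to 10 μM compound lasted 30 min, and aliquots were then heated for 3 min across 48°C-58°C, pooled and brought to 0.5% NP-40 at 4°C. The supernatant after 21,000xg for 90 min was quantified by TMTpro 16plex LC-MS/MS with channel sums equalised. Duplicate values are given as log-two fold change in thermal stability relative to solvent controls.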

Compound in assay [2]: CS(=O)(=O)N1CCN(Cc2cc3nc(-c4cccc5[nH]ncc45)nc(N4CCOCC4)c3s2)CC1 [pictilisib]
Summed up: as §1

Compound in assay [3]: C[C@H](C1=CC=C(C=C1)C(=O)NC2=C3C=CNC3=NC=C2)N
Summed up:
as §1

Compound in assay [4]: C[C@H](Nc1ncnc2nc[nH]c12)c1cc2cccc(Cl)c2c(=O)n1-c1ccccc1 [duvelisib]
Summed up: as §1

Compound in assay [5]: Cc1cc(Nc2cc(CN3CCOCC3)c3nc(C)c(Cc4ccc(Cl)cc4F)n3n2)n[nH]1 [gandotinib]
In outline:
as §1

Compound in assay [6]: Cc1cc(Nc2cc(N3CCN(C)CC3)nc(Sc3ccc(NC(=O)C4CC4)cc3)n2)n[nH]1 [tozasertib]
Summed up:
as §1

Compound in assay [7]: Cc1ccc(NC(=O)c2ccc(CN3CC[C@H](N(C)C)C3)c(C(F)(F)F)c2)cc1Nc1nccc(-c2cncnc2)n1 [bafetinib]
Summed up:
as §1

Compound in assay [8]: Cc1cccc(CC(=O)N2CCc3c2ccc(-c2cn(C)c4ncnc(N)c24)c3F)n1
Summed up: as §1

Compound in assay [9]: C[C@@H](Oc1cc(-c2cnn(C3CCNCC3)c2)cnc1N)c1c(Cl)ccc(F)c1Cl [crizotinib]
Summed up: as §1

Compound in assay [10]: Cc1ccc(-n2nc(C(C)(C)C)cc2NC(=O)Nc2ccc(OCCN3CCOCC3)c3ccccc23)cc1 [doramapimod]
In outline:
as §1

The full data set covers some 8,800 targets. This sample favours those with a hit. About 0.5% of all pairs of compound and target were hits. A number with no mark means an inactive call.

Sequence of UniProt Q8TEW8 (Q8TEW8 whole entry, looked up): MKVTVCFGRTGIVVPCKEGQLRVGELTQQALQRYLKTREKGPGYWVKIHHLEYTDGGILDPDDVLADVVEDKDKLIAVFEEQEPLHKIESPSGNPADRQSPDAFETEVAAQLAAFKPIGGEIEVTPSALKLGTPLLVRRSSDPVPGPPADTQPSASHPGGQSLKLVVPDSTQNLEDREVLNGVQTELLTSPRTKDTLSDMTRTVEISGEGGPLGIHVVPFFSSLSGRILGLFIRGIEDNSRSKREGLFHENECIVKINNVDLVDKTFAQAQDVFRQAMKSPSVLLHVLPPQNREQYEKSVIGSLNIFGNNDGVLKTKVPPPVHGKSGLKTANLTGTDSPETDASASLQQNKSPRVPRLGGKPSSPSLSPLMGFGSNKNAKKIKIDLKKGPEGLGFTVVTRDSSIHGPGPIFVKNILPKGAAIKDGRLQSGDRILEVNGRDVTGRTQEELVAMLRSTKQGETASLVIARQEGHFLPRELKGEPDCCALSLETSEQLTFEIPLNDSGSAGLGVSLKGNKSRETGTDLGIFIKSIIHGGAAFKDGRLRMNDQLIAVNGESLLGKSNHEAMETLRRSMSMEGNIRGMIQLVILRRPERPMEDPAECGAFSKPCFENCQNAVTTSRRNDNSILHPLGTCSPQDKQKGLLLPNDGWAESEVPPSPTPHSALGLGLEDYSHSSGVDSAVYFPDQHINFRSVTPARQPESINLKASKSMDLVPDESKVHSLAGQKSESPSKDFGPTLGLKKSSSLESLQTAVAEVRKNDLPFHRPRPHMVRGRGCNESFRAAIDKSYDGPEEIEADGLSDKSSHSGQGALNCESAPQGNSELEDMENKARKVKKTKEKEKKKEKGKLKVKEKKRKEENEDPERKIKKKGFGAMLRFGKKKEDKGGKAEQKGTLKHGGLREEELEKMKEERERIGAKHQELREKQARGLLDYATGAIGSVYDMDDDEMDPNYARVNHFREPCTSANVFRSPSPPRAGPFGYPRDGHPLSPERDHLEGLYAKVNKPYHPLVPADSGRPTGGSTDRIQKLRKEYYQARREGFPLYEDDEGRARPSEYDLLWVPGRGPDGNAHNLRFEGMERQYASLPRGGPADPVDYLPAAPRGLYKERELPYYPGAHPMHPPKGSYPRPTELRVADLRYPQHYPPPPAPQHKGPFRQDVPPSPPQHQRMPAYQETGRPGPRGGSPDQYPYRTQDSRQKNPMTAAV
Sequence of UniProt P03928 (P03928 whole entry, looked up): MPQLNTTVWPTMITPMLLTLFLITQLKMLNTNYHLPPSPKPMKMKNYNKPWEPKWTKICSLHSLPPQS
Sequence of UniProt Q9BXW6 (Q9BXW6 whole entry, looked up): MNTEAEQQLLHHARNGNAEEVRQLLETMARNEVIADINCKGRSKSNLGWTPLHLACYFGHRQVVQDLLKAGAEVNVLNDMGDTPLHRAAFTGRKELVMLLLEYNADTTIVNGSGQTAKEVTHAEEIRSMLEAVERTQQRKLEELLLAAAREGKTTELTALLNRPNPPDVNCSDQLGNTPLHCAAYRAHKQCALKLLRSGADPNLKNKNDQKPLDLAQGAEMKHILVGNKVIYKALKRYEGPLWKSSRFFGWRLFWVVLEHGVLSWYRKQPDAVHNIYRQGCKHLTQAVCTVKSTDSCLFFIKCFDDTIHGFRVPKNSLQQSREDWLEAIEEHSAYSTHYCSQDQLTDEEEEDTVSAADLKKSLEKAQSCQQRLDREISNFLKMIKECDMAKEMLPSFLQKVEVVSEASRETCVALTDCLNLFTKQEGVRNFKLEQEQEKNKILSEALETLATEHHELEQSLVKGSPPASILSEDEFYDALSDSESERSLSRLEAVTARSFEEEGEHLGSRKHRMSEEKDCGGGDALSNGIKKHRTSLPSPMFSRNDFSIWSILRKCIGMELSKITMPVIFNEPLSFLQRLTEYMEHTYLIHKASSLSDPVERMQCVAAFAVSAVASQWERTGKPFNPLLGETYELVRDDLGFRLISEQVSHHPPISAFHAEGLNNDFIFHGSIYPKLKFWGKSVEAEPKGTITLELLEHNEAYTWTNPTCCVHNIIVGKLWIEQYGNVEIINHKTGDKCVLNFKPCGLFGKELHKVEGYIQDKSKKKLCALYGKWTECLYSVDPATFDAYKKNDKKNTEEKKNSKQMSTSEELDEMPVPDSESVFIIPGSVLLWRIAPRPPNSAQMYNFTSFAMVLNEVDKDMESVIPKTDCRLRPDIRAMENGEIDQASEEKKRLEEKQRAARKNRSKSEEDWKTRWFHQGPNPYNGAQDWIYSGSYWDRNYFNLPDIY
Sequence of UniProt P10244 (P10244 whole entry, looked up): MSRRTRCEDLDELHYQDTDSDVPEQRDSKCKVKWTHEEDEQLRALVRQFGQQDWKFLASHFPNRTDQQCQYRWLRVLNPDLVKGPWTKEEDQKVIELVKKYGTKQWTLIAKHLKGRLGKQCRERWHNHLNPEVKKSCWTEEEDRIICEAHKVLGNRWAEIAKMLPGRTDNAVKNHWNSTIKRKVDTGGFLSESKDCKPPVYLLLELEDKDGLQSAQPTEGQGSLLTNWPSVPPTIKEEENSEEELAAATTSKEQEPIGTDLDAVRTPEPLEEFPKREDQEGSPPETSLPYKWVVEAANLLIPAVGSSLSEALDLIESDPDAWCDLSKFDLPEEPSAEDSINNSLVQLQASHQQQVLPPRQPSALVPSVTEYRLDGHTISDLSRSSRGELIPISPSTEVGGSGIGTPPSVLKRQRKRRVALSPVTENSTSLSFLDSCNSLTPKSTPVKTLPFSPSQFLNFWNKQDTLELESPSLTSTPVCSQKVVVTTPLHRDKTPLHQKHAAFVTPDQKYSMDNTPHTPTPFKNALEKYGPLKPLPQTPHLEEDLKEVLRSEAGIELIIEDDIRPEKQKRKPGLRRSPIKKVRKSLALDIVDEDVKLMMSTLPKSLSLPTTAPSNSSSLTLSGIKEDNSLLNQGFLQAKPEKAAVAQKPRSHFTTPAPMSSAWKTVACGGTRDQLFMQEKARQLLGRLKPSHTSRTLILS
Sequence of UniProt Q8NE18 (Q8NE18 whole entry, looked up): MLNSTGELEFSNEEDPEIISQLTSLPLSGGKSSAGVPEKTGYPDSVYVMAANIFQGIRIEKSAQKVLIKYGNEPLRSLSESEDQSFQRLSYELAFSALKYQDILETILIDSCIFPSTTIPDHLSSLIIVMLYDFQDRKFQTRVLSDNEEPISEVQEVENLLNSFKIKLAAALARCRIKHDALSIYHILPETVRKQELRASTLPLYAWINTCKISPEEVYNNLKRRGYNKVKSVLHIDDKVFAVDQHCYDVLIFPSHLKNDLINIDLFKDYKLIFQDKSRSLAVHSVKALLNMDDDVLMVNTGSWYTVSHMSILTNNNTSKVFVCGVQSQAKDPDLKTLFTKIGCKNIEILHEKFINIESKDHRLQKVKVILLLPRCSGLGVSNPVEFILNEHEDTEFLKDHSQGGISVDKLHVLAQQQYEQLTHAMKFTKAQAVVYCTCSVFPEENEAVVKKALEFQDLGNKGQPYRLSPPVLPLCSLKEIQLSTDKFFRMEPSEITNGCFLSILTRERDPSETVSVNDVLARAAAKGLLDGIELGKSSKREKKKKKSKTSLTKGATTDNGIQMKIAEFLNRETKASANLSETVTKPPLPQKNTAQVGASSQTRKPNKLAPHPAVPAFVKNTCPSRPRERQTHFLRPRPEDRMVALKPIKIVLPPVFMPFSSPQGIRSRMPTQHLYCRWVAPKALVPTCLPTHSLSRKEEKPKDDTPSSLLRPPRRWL
Sequence of UniProt Q9NVE7 (Q9NVE7 whole entry, looked up): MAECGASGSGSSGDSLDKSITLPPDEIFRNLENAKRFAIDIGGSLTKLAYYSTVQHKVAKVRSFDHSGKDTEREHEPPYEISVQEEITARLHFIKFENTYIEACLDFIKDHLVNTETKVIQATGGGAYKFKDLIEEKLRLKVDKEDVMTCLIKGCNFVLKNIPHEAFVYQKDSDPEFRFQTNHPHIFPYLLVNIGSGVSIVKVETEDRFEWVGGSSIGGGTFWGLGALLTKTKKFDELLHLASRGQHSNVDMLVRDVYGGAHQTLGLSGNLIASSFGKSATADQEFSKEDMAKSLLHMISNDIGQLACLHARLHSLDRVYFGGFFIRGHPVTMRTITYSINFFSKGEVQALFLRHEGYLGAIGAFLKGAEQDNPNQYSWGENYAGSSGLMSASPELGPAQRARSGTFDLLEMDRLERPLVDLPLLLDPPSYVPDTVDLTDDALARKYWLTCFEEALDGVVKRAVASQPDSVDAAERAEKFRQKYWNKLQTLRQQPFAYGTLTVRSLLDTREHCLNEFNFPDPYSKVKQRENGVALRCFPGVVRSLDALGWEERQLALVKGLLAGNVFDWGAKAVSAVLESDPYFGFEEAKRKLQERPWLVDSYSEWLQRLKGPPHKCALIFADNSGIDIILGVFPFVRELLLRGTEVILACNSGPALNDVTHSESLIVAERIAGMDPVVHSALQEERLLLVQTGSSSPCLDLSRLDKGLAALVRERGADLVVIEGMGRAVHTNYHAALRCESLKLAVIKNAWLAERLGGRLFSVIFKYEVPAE
Sequence of UniProt Q9UK39 (Q9UK39 whole entry, looked up): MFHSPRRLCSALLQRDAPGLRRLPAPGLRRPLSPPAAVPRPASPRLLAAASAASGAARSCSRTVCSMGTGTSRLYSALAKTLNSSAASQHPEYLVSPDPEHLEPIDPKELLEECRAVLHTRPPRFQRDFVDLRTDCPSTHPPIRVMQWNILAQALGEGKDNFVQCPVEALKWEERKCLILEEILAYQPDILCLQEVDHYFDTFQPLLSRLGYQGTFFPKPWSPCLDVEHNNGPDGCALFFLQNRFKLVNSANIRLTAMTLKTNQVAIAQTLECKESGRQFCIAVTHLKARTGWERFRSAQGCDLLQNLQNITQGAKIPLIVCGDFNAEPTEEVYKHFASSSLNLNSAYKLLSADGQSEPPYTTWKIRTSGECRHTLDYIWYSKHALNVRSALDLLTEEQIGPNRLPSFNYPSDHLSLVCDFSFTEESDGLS
Sequence of UniProt P84157 (P84157 whole entry, looked up): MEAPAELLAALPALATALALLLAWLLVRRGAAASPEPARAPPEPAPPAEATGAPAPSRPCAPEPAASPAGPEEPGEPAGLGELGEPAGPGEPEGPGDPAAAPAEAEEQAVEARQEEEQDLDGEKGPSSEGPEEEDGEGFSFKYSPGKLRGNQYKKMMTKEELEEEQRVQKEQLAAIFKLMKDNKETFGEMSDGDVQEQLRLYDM

Turning to P2RY1 (UniProt P47900), the log2 fold change was -0.091 in [1]; -0.444 (active) in assay [2]; -0.02 in assay [3]; 0.092 in assay [4]; 0.012 in [5]; 0.1 in assay [6]. Moreover, the log2 fold change in assay [7] is 0.021; in assay [8], 0.007.
Take OSBPL1A (UniProt Q9BXW6): the log2 fold change in assay [1] is -0.035; in assay [2], -0.051; in [9], -0.014; in assay [3], -0.079; in assay [4] it was 0.072; in assay [5] it was 0.069. Further, the log2 fold change in [10] was 0.019; in assay [7] it was -0.077; in assay [8], 0.102.
Take PANK4 (UniProt Q9NVE7): the log2 fold change in [1] is -0.019; in assay [2], -0.037; in [9], -0.052; in assay [3] it was -0.049; in [4], -0.009; in assay [5], 0.125. The log2 fold change in assay [6] was 0.001; in [10] it was -0.001; in assay [7], -0.06; in [8] it was 0.022.
Regarding PARD3B (UniProt Q8TEW8), the log2 fold change in assay [3] is -0.197; in assay [4], 0.024; in assay [5] it was 0.074; in [8], 0.042.
As to NFATC4 isoform 2 (UniProt Q14934), the log2 fold change in [1] is 0.039; in [2] it was 0.003; in assay [9], -0.132; in [3], -0.187; in [4] it was -0.006; in assay [5], 0.04. Moreover, the log2 fold change in assay [6] was 0.084; in assay [10], 0.026; in assay [7] it was -0.305; in [8], 0.192.
On to NFAT5 isoform 4 (UniProt O94916), for which the log2 fold change was -0.138 in [2], -0.028 in [9], -0.158 in assay [10] and -0.053 in assay [7].
Consider MT-ATP8 (UniProt P03928), for which the log2 fold change in assay [1] was 0.024; in [2], -0.002; in [9] it was -0.121; in assay [3], 0.402 (active); in assay [5] it was -0.054; in [6], -0.078. Moreover, the log2 fold change in assay [10] is 0.011; in assay [7], -0.087; in [8] it was -0.107.
PAPOLG (UniProt Q9BWT3): the log2 fold change in assay [9] is -0.139; in assay [3] it was -0.026; in assay [4], 0.02; in assay [5] it was -0.002; in [6], -0.027; in assay [10], 0.017. In [8], the log2 fold change was 0.067.
Take PAGE2B (UniProt Q5JRK9): the log2 fold change in [1] was 0.216; in assay [9] it was 0.051; in assay [3], 0.267; in [4] it was 0.011; in assay [5], -0.115; in assay [6], -0.017. In addition, the log2 fold change in [10] was 0.025; in assay [8], -0.097.
As to NUB1 isoform 2 (UniProt Q9Y5A7), the log2 fold change was 0.015 in [9] and 0.063 in assay [10].
Take NOCT (UniProt Q9UK39): the log2 fold change in assay [1] is -0.025; in assay [9], 0.024; in assay [4], 0.039; in assay [6], 0.111; in assay [10] it was 0.063.
With NSUN7 (UniProt Q8NE18), the log2 fold change in assay [1] was -0.094; in [2], -0.001; in [9], -0.374; in assay [3], -0.039; in assay [5], 0.022; in [6], 0.152. Also, the log2 fold change in assay [10] was 0.045; in [7], 0.285; in assay [8], 0.125.
Consider NUDT6 (UniProt P53370), for which the log2 fold change was 0.051 in assay [9], -0.034 in assay [4], 0.132 in assay [6] and -0.073 in [10].
Turning to MXRA7 (UniProt P84157), the log2 fold change is -0.039 in assay [1]; 0.103 in assay [9]; -0.149 in assay [3]; 0.056 in assay [4]; -0.008 in assay [5]; -0.05 in assay [6]. The log2 fold change in [10] was 0.041; in assay [8], 0.096.
Take MYBL2 (UniProt P10244): the log2 fold change in assay [9] was -0.018; in [3], 0.181; in [4], -0.011; in [5], -0.286; in assay [6], 0.001; in assay [10], 0.017. Also, the log2 fold change in assay [8] is -0.184.
For NPLOC4 (UniProt I3L3I1), the log2 fold change in assay [2] is 0.145; in [9] it was -0.53; in assay [4] it was 0.038; in assay [6] it was -0.216; in assay [10], -0.002; in assay [7], -0.214.
As to NEXN (UniProt Q0ZGT2), the log2 fold change is 0.066 in [1]; -0.137 in [2]; -0.239 in assay [3]; -0.088 in assay [4]; 0.172 in assay [5]; -0.237 in [6]. The log2 fold change is 0.043 in assay [7] and 0.198 in assay [8].
On to NRIP1 (UniProt P48552), for which the log2 fold change is -0.052 in assay [1]; -0.007 in assay [2]; -0.155 in assay [9]; -0.396 in assay [3]; -0.014 in assay [4]; 0.407 in [5]. The log2 fold change in [10] is 0.048; in assay [7] it was -0.07; in assay [8], 0.26.
As to MYO10 (UniProt Q9HD67), the log2 fold change in assay [2] was 0.076; in assay [9], -0.042; in assay [3], 0.696 (active); in [5] it was -0.016; in assay [10], -0.321; in [7], -0.456. The log2 fold change in assay [8] is -0.029.
As for MYO9A isoform 4 (UniProt B2RTY4), the log2 fold change was -0.027 in [1]; 0.022 in [2]; -0.03 in assay [9]; -0.014 in [3]; -0.019 in assay [4]; -0.044 in [5]. Also, the log2 fold change in assay [10] is 0.005; in [7], -0.103; in [8] it was 0.036.
Turning to ORC1 (UniProt Q13415), the log2 fold change in assay [6] is 0.023.
